Assay results as given in the OligoGym collection.

What follows are sequences tested against POP5 (assay: pooled miR-30 sensor sort-seq; sequence = guide strand). Settings: shRNA.
Note: reference of the scale not given here.

Row | Sequence | sensor-assay potency score (higher = more potent)
1 | TTGTTCTGTTCAACAAGTGGGC | -0.188
2 | TACAGAGTTCACAACCTGCAAC | -0.95
3 | TTCTTGTCACAGACTTCTGGAT | -0.854
4 | TGAATTAGGAACTTCTGACATG | -0.611
5 | TATTAAATCTACTCTTAGCCAA | -0.331
6 | TAACTGAGTACTCCATTTCAAG | -1.58
7 | TTCTGCATCGAAGTAGCACTAT | -0.187
8 | TTCATCAGTGCAGTTCTGCAAC | -0.521
9 | AAGATCAACAGCTGTCTCCTGT | 0.552
10 | TACTGAATTAGGAACTTCTGAC | -0.267
11 | ATTAAATCTACTCTTAGCCAAG | -1.64

These sequences were tested against POU2F2 in the same assay as above. Settings: shRNA.

Row | Sequence | sensor-assay potency score (higher = more potent)
12 | TTTGTCTCGATGCTGGTCCTCT | -0.192
13 | TTCGGTGTCTGTGTGCTCTGAT | 0.743
14 | TAGATTTGGTGTCGGTAGCAGG | -0.991
15 | TTCGCTAGAAAACTCTTCTCTA | 0.465
16 | TTAGACATTCTTATTTCTGGAG | -0.093
17 | TTGAGTTTGCACATGTTCTTGA | 1.05
18 | ATTTCTTTCGGTGTCTGTGTGC | -0.0405
19 | TTGATCTTTGTACTGGGGCCAG | -0.786
20 | TTTCGGTGTCTGTGTGCTCTGA | -0.406
21 | TTAGTGTCTGGTCCATTTCTTT | -1.05
22 | TTGGTGTCGGTAGCAGGCCTGG | -1.3
23 | TCTTCTTGCGTCTCCGGCCGGG | -0.79

Each sequence was assayed against PPARD in the same assay as above. Settings: shRNA.

Row | Sequence | sensor-assay potency score (higher = more potent)
24 | TTCTTCTGAATCTTGCAGCTGC | 0.468
25 | TAAGAAAGGAGGACAGACGTGG | 0.523
26 | TCGTACTCCAGCTTCATGCGGA | -0.0495
27 | TTGACAGCAAATTCAAACTTAG | -0.865
28 | TTGATCCGCTGCATCATCTGGG | -0.175
29 | TTGCCGGTGAGGATGCTGCGGG | -0.839
30 | TTCGGTCTTCTTGATCCGCTGC | 0.435
31 | TAGCGTTGTGTGACATGCCCAG | 0.138
32 | TTGAACTTGACAGCAAATTCAA | -0.881
33 | TTAAAGTTTCGTCAGTCTGTGT | -0.63
34 | TTGGAGATTGTTCAGACACTGA | -0.713
35 | TTCTTCTTCTGAATCTTGCAGC | 0.0519

These sequences were tested against PPARGC1A in the same assay as above. Settings: shRNA.

Row | Sequence | sensor-assay potency score (higher = more potent)
36 | TTTATCACTTTCATCTTCGCTG | 0.495
37 | TTAGACTTGAAAAATTGCTTGC | 0.583
38 | TTGTCTAGAGTCTTGGAGCTCC | 0.145
39 | TAGGTAATGAAACCATAGCTGT | -0.856
